± gives the standard deviation of the averaged measurements. Over roughly 33,000 sequences, “E-score (rank enrichment, -0.5 to 0.5)” has its median near -0.0028; the highest 2% begin near 0.23. Many of the other results were omitted from the sample, so the highest values are more common in it than they were.
Each sequence was assayed on 2Sb-muMax20 (muMax20 with two 1,3-bis(methyl)benzene Cys staples, A13C/A17C and Q88C/A92C, C-terminal Lys) (assay: PBM 8-mer E-score (E-score (rank enrichment, -0.5 to 0.5)); higher = stronger preferential binding).
Protocol: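 Protein binding microarray (universal PBM chip covering all 10-mers in fixed probe flanks) with chemically synthesized human Max(13-93) bHLH-LZ analogs (not full-length Max) bearing noncanonical residues (hArg, Tha, Aib, Nle at 65) and aromatic Cys staples. Read-out per 8-mer (and its reverse complement): E-score (rank-based enrichment, -0.5 to 0.5) and Z-score of median probe intensity.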

Sequence | PBM 8-mer E-score
ACGATCGC | 0.0439 ± 0.021
GATGAATA | 0.246 ± 0.059
ACACCTCA | 0.0903 ± 0.038
ATAAATAC | 0.288 ± 0.028
GTTGCTAA | 0.124 ± 0.023
AAGGTCTA | -0.00279 ± 0.068
AGAGCGTA | 0.00302 ± 0.045
AGTCATTC | 0.129 ± 0.077
GCGAACCA | -0.037 ± 0.021
ATGCATCG | 0.0238 ± 0.0075
AAACCGTG | -0.0746 ± 0.026
AATAGCAG | -0.0835 ± 0.028
AATACGTA | 0.231 ± 0.019
CCTATAGC | 0.264 ± 0.036
ACGTGGCT | 0.291 ± 0.048
CCCCCGGG | -0.43 ± 0.042
CTGATTAA | 0.0112 ± 0.038
CTGCTCTC | -0.0222 ± 0.021
CACAGCAA | 0.0823 ± 0.098
CCCACCCG | 0.335 ± 0.042
CAAATCCA | 0.0168 ± 0.048
AACATACA | 0.153 ± 0.061

Sequence | PBM 8-mer E-score
AGCAGGCT | -0.169 ± 0.016
CGAAGCAA | -0.0083 ± 0.02
TGGTACAA | 0.265 ± 0.021
TCCTGCGA | -0.0443 ± 0.016
AATTTTCC | 0.085 ± 0.0046
AGTTTCAC | 0.045 ± 0.0036
AAGCAACT | 0.00018 ± 0.012
ACGCACAA | 0.0307 ± 0.012
AAGTTAGC | 0.00664 ± 0.0061
GGATTGTA | 0.156 ± 0.046
CCGTAGAG | -0.0843 ± 0.033
AGCATGCA | 0.3172 ± 0.00083
CCACAGAG | -0.0457 ± 0.076
GTTCCCCA | 0.0903 ± 0.0034
AATATCCC | 0.245 ± 0.056
TATTAATA | 0.296 ± 0.027
CACACCTC | 0.11 ± 0.0036
CAAGGTTA | -0.0419 ± 0.083
CACCCCAA | 0.292 ± 0.059
AATCAACA | 0.308 ± 0.015
GAAAGCTC | -0.175 ± 0.051
AACCCAAA | 0.0368 ± 0.14

Sequence | PBM 8-mer E-score
CAAATACC | 0.0305 ± 0.029
AAGACCGT | -0.244 ± 0.028
GACAACAC | -0.0706 ± 0.0054
ATAGTAAA | 0.233 ± 0.068
CGGCGGGC | -0.184 ± 0.073
CCCGACAC | -0.0833 ± 0.071
AAGTGGGT | 0.1 ± 0.0081
CTAAAGCC | 0.0237 ± 0.016
ATTGGCAA | 0.105 ± 0.047
ACAGGATA | 0.046 ± 0.059
AAACGACG | 0.0001 ± 0.01
CGACTCAC | -0.236 ± 0.04
ACATCGGT | -0.142 ± 0.022
AACAATTC | 0.141 ± 0.011
TGCCCGAA | -0.0214 ± 0.05
CGCCCCAG | 0.0881 ± 0.046
AATACGAT | 0.0313 ± 0.056
CAAGGGAA | -0.0769 ± 0.018
ATGTCGCG | -0.163 ± 0.042
CACGAATC | -0.015 ± 0.029
ATCATAAT | 0.232 ± 0.024
CGTGCATA | 0.165 ± 0.016

Sequence | PBM 8-mer E-score
AACGGCGA | -0.0512 ± 0.014
CCGTGGAG | -0.106 ± 0.074
ATTAAGTA | 0.236 ± 0.026
CAGTCCGC | -0.188 ± 0.055
TCACCCGA | -0.0977 ± 0.0029
ACGCGCCC | 0.00592 ± 0.048
CCACCCAA | 0.128 ± 0.049
ATCGTAAT | 0.246 ± 0.023
ATGCTTCG | 0.00498 ± 0.0021
GACGAGGA | -0.0396 ± 0.053
ATATTCAC | 0.193 ± 0.047
ACATGTAT | 0.267 ± 0.0098
CGTCTCCA | -0.0564 ± 0.02
AAATCTGG | -0.19725 ± 4.2e-05
GTGGGGCA | 0.0926 ± 0.0061
CAAGAAGA | 0.0996 ± 0.012
CTCATTAA | 0.154 ± 0.064
AGGGAAAC | 0.00477 ± 0.00053
AAAATCTA | 0.00391 ± 0.078
CGCTAATA | 0.0712 ± 0.011
CTTGGAAC | 0.128 ± 0.018
CGTTGCTC | -0.0317 ± 0.009

Sequence | PBM 8-mer E-score
CATGCATA | 0.177 ± 0.0083
GTTGTCCA | 0.00715 ± 0.051
CTCCACTA | 0.0307 ± 0.041
CCATCGCG | 0.124 ± 0.044
CGATATAA | 0.262 ± 0.066
CCCCACAC | 0.19 ± 0.13
AGTCGCCC | -0.0113 ± 0.15
GAAAACAA | 0.244 ± 0.069
AATCACAA | 0.166 ± 0.021
AGCTTCTC | 0.245 ± 0.00095
AAGGTACT | -0.0359 ± 0.027
CCATCATA | 0.155 ± 0.017
ATTGCTAA | -0.034 ± 0.043
ACATACAC | 0.127 ± 0.016
CTAAGGTC | 0.0156 ± 0.022
AACGTTCC | 0.142 ± 0.028
AGGGAAAT | 0.264 ± 0.019
AACCGATA | -0.0929 ± 0.094
GGATGGCC | -0.241 ± 0.023
ATGATACA | 0.255 ± 0.0028
ATGTGATG | 0.108 ± 0.053
AAGGCCCC | 0.068 ± 0.039
